Where “and” joins values, the source holds several entries; their conditions need not be identical. Equal entries are not always repeated. Compounds without any hit were thinned out: in the full panel of roughly 83,000, 20% have a hit.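 Treatment: one concentration, 48 hours, 96-well format. Scoring: percent growth, with anything below 10 considered active.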 Calls of active or inactive are those of the source.

This experiment relates to MDA-MB-468 breast. The experiment in a line: NCI-60 one-dose screen, 48 h (100 = growth as untreated, 0 = no growth, -100 = all killed). Conditions: 10 µM unless noted.
`Clc1ccc(-c2cn(-c3ccccc3)c(-c3ccccc3)n2)c(Cl)c1`: the growth is -61.3% (active).

`COc1ccc2nc3cc(Cl)ccc3c(N3CCN(c4ccnc(N5CCN(C)CC5)n4)CC3)c2c1`: the growth was -51.9% (active).

As for `CNCCOc1nc2c3cnccc3cc(-c3cc(OC)c(OC)c(OC)c3)c2c2ccncc12`, the growth was -43.2% (active).

As to `COc1cc(CNc2ccccc2C(=O)N2CCN(C(=O)c3cc(-c4cc(OC)c(OC)c(OC)c4)n4nc(-c5ccccc5)cc4n3)CC2)cc(OC)c1OC`, the growth is 23.1% (inactive).

In the case of `Cc1ncc(-c2ccnc(Nc3ccc(S(C)(=O)=O)cc3)n2)n1C(C)C`, the growth is -48.8% (active).

On to `COc1cc2cc(Oc3ccc(NC(=O)Nc4ccc(Cl)c(C(F)(F)F)c4)cc3)c(C)nc2cc1OCCN1CCCCC1`, for which the growth is -72.3% (active).

With `CCOC(=O)NCCc1ccccc1`, the growth was 112% (inactive).

With `O=C1C(=O)c2c(nc3ncccn23)-c2ccccc21`, the growth is -64.9% (active).

For the compound `CC(=O)Oc1ccccc1C(=O)N=C1[Se]CCCN1C(=O)c1ccccc1OC(C)=O`, the growth is -19.2% (active).

As to `Cn1cc(CC2CC(=O)N(c3ccccc3)C2=O)sc1=NC(=O)c1ccccc1` (stereo not drawn), the growth is 99.8% (inactive).

In the case of `CSCCCNC(=O)c1ccc2c(c1)/C(=C/c1[nH]c(C)cc1C)C(=O)N2`, the growth was 42.7% (inactive).

On to `OCCN1CCN(c2cc(-c3cccc(OC(F)(F)F)c3)nc3ccc(N4CCCC4)cc23)CC1`, for which the growth is 16.6% (inactive).

Take `CN1CCC[C@]2(C)[C@H]3CC[C@@H]4[C@@H]5[C@H]6OC[C@@]5(CCC6(C)C)CC[C@@]4(C)[C@]3(C)CC[C@H]2C1(C)C`: the growth is 82% (inactive).

Regarding `O=c1c2cc(F)ccc2sc2c(NCCCNCCO)nc3ccccc3c12`, the growth was -72.8% (active).

Turning to `C#CCCCCCCC[C@@H]1OC(=O)[C@H]([C@@H](C)CC)NC(=O)[C@H]([C@@H](C)CC)NC(=O)CC(=O)[C@@H]1C`, the growth is 95.3% (inactive).

`O=C(/C=C/c1ccc[nH]1)c1ccc(-n2ccc(C(F)(F)F)n2)c(F)c1`: the growth was 60.4% (inactive).

`CCCNC(=O)Oc1ccc(/C(=C(/C)Cc2ccc(OC)cc2)c2ccc(OCCCN(C)C)cc2)cc1`: the growth is 73.6% (inactive).

Consider `Cc1cccc(-c2nc(N(C)c3ccc4ncsc4c3)c3ccccc3n2)n1`, for which the growth is 51% (inactive).

On to `COC(=O)c1ccc(C(C)C)cc1`, for which the growth is 110% (inactive).

In the case of `COc1cc2c3c(c1)nc(C)n3CCC2`, the growth is 99.6% (inactive).

For `CN(C)CCCOc1c2ccc(Cl)cc2nc2c1oc1ccc(Cl)cc12`, the growth is -48% (active).

As to `COc1ccc2c(c1)C1(C(=O)N2)C(C#N)=C(c2ccccc2)Nc2c1c(-c1ccccc1)nn2-c1ccccc1` (stereo not drawn), the growth is 76.5% (inactive).

`O=[N+]([O-])c1ccc(O)c2ncccc12`: the growth is 30.6% (inactive) and 1.77% (active).

For the origin of these results see PubChem BioAssay (NCI).
